40 compounds from PubChem BioAssay can be followed below.

The assay is described as follows: viability loss of caspase-8 NB7 cells with TRAIL – with/without TRAIL, luminescence panel, confirmation (AID 651596). The settings on record: NB7 neuroblastoma + caspase-8, without TRAIL, NB7 Caspase-8, without TRAIL, mean of runs, at 10 µM.
`Cc1ccc(C(=O)COC(=O)c2ccc3c(c2)C(=O)N(c2cccc4ncccc24)C3=O)cc1`: the activity came out at 43.5%. The value for `Cc1ccn2cc(-c3cccc(NC(=O)CCC(=O)O)c3)nc2c1` was 60.1%.

Consider `CCN1CCN(CCCNC(=O)c2ccc3c(c2)NC(=O)/C(=C\c2cccc(C)c2)S3)CC1`, for which the activity turned out to be 89.2%.

As for `CN(C(=O)c1ccc(NC(=O)Cc2cccc(NC(=O)C3CCCN(S(=O)(=O)c4cccc([N+](=O)[O-])c4)C3)c2)cc1)C1CC1` (stereo not given), the activity is 36.1%. In the case of `CN1C(=O)c2ccccc2C(C(=O)NCCCN2CCCC2)C1c1c[nH]c2ccccc12` (stereo not given), the activity came to 55.5%. In the case of `Nc1ccc(-c2nc3ncccc3o2)c(Cl)c1`, the activity is 32.2%.

Regarding `CCc1nnc(NC(=O)CSc2nc3c(cc2C#N)CCC3)s1`, the activity amounted to 70.8%. As for `Cc1cc(C)c(C)c(S(=O)(=O)N2CCN(c3ncnc4ccccc34)CC2)c1C`, the activity came out at 40.1%. Regarding `Cc1ccc(C(=O)Nc2ccc(C)c(S(=O)(=O)N(C)C)c2)s1`, the activity was found to be 66.5%.

`Cc1c(C)c2ccc(OCC(=O)Nc3nccs3)cc2oc1=O`: the activity was found to be 57.8%. Consider `CCOc1cccc2sc(N(CCCN(C)C)C(=O)c3ccc(S(=O)(=O)N4CCc5ccccc5C4)cc3)nc12`, for which the activity was 73.7%. The value for `O=C(N/N=C/c1ccc[nH]1)c1ccc(COc2cccc3cccnc23)cc1` was 90.3%. For `CC(C)N1CCc2c(sc(NC(=O)c3ccc([N+](=O)[O-])o3)c2C(N)=O)C1`, the activity was determined as 93.5%.

For the compound `COc1ccc(/C=C2\Oc3ccccc3C2=O)cc1`, the activity turned out to be 74.3%.

As for `C/C(=N/NC(=O)c1ccccn1)c1ccco1`, the activity is 41.5%. `Cn1nccc1C(=O)Oc1cccc(/C=N/NC(=O)c2ccccc2O)c1`: the activity is 13.6%. As for `CCOC(=O)c1nn(-c2ccc3c(c2)CCN3C(C)=O)cc1O`, the activity was 47.6%. Turning to `COc1cccc(C(=O)Oc2c(CN3CCOCC3)cc(Cl)c3cccnc23)c1`, the activity was found to be 60.3%. Turning to `CCc1ccc(NC(=O)c2cnn3ccccc23)cc1`, the activity turned out to be 58.6%. To `Cc1cc(Br)c(OCc2ccc(C(=O)N/N=C/c3ccc[nH]3)cc2)c(Br)c1` belongs 86.5%; to `CCCCOc1ccc(-c2nc(=S)[nH][nH]2)cc1`, 66.6%; to `CCc1ccc(C(=O)Cn2ncc(Cl)c(Cl)c2=O)cc1`, 99.4%. The value for `C(=N\NC1=Nc2cccc3cccc1c23)/c1ccccn1` was 43%; that for `Cc1ccc(C(C)C)c(OCC(=O)Nc2ccc3c(c2)nc(CCN2CCCCC2)n3C)c1` was 39.4%.

Regarding `CCOC(=O)N1CCN(C(=O)CSCC(=O)Nc2nc(-c3ccc(-c4ccccc4)cc3)cs2)CC1`, the activity stood at 68%.

`COCCN(C(=O)COC(=O)c1c(NC(C)=O)sc(C)c1C)c1c(N)n(Cc2ccccc2)c(=O)[nH]c1=O`: the activity amounted to 65.8%. To `NC(=O)c1ccccc1N/C=C/C(=O)c1ccccc1` belongs 58.9%; to `COc1ccc(OC)c(S(=O)(=O)Nc2ccc(-c3ccc4nncn4n3)cc2)c1`, 59.3%.

Take `COc1ccc(C(=O)Nc2ccccc2C(N)=O)cc1`: the activity turned out to be 56.2%. For `Cc1cccc(C(=O)Nc2ccc(C(=O)Nc3ccc(O)cc3)cc2)c1`, the activity stood at 89.1%. To `CCN1CCN(CCNC(=O)c2ccc3c(c2)N(Cc2ccc(F)cc2)C(=O)/C(=C/c2ccccc2)S3)CC1` belongs 80.5%; to `O=[N+]([O-])c1ccc(Sc2ccncn2)c([N+](=O)[O-])c1`, 65.8%; to `O=C(Nc1cccc(-c2ccc(N3CCCCC3)nn2)c1)C(F)(F)F`, 95.2%. In the case of `Cc1nc2ccc(-c3nc4cc(N)ccc4o3)cc2[nH]1`, the activity worked out at 57.4%. With `C[C@H](CO)N1C[C@H](C)[C@@H](CN(C)C(=O)NC2CCCCC2)Oc2c(NS(=O)(=O)c3ccccc3)cccc2C1=O`, the activity stood at 1.05%. In the case of `C(=N\Nc1nncc2ccccc12)/c1ccccc1`, the activity was 87.7%.

On to `CC(=C/c1ccccc1)/C=N/NC(=O)c1ccccn1`, for which the activity stood at 85.2%. On to `O=c1cc(-c2c(F)c(F)c(F)c(F)c2F)oc2ccccc12`, for which the activity is 92.1%. Take `S=c1nc[nH]c2c1ncn2C1CCCO1` (stereo not given): the activity worked out at 47.4%. To `COc1ccc(-c2cc(C(=O)N3CCOCC3)no2)cc1` belongs 49.9%.
